# In PubChem BioAssay (NCATS):
# Several values for one entry are separate records, joined by “and”; a condition that tells them apart may be missing. Equal entries are not always repeated. Records with an inconclusive call do not appear. Entries that show only a call come without a potency. More than one record can exist for a structure, and the calls need not agree. Unmarked numbers belong to inactive results. Activity calls are given as the source filed them. Calls follow the shape of the dose curve; as a rule, active = well fitted inhibition curve with a large enough effect; inconclusive = small, poorly fitted or top-dose-only effect; inactive = flat fitted curve, though single readings scatter.
# Columns and labels:
# [1] = test system: CRL-7250; experiment: Cytotoxic Profiling of Annotated Libraries Using Quantitative High-Throughput Screening (AID 1296008); conditions: Five cell lines viability, CellTiter-Glo ATP luminescence, 48-72 h; max response: active compounds read low; also: potency is read from the fitted curve at half-maximal effect
# Outline: (§1)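 Cells exposed to compounds for 48 or 72 hr at 37 degrees Celsius. Viability read as ATP-coupled luminescence with CellTiter-Glo after 10 min at room temperature.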
# [2] = test system: HEK293; experiment: as above; conditions: Five cell lines viability, CellTiter-Glo ATP luminescence, 48-72 h; max response: active compounds read low
# Outline: as §1
# [3] = test system: HaCat; experiment: as above; conditions: Five cell lines viability, CellTiter-Glo ATP luminescence, 48-72 h; max response: active compounds read low
# Outline: as §1
# [4] = test system: KB-3-1; experiment: as above; conditions: Five cell lines viability, CellTiter-Glo ATP luminescence, 48-72 h; max response: active compounds read low
# Outline: as §1
# [5] = test system: NIH3T3; experiment: as above; conditions: Five cell lines viability, CellTiter-Glo ATP luminescence, 48-72 h; max response: active compounds read low
# Outline: as §1
# [6] = test system: JCK; experiment: qHTS profiling for inhibitors of Plasmodium falciparum proliferation (AID 504749); also: potency is read from the fitted curve at half-maximal effect; conditions: P. falciparum in erythrocytes, SYBR Green DNA, 72 h; series mostly up to 28.7 µM
# Outline: (§2)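 Each compound contacts P. falciparum-infected red blood cells for 72 h at 37 C; lysis buffer (Tris, EDTA, saponin, Triton X, SYBR Green I) is added and fluorescence measured next morning; values normalized to controls.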
# [7] = test system: N140; experiment: as above; conditions: P. falciparum in erythrocytes, SYBR Green DNA, 72 h; series mostly up to 28.7 µM
# Outline: as §2
# [8] = test system: P93_24; experiment: as above; conditions: P. falciparum in erythrocytes, SYBR Green DNA, 72 h; series mostly up to 28.7 µM
# Outline: as §2
# [9] = test system: P94_40; experiment: as above; conditions: P. falciparum in erythrocytes, SYBR Green DNA, 72 h; series mostly up to 28.7 µM
# Outline: as §2
# [10] = test system: PAD; experiment: as above; conditions: P. falciparum in erythrocytes, SYBR Green DNA, 72 h; series mostly up to 28.7 µM
# Outline: as §2
# [11] = test system: PC15; experiment: as above; conditions: P. falciparum in erythrocytes, SYBR Green DNA, 72 h; series mostly up to 28.7 µM
# Outline: as §2
# [12] = test system: PC26; experiment: as above; conditions: P. falciparum in erythrocytes, SYBR Green DNA, 72 h; series mostly up to 28.7 µM
# Outline: as §2
# [13] = test system: PC49; experiment: as above; conditions: P. falciparum in erythrocytes, SYBR Green DNA, 72 h; series mostly up to 28.7 µM
# Outline: as §2
# [14] = test system: SC27B; experiment: as above; conditions: P. falciparum in erythrocytes, SYBR Green DNA, 72 h; series mostly up to 28.7 µM
# Outline: as §2
# [15] = test system: TAB109; experiment: as above; conditions: P. falciparum in erythrocytes, SYBR Green DNA, 72 h; series mostly up to 28.7 µM
# Outline: as §2
# [16] = test system: TAB113; experiment: as above; conditions: P. falciparum in erythrocytes, SYBR Green DNA, 72 h; series mostly up to 28.7 µM
# Outline: as §2
# [17] = test system: TAB165; experiment: as above; conditions: P. falciparum in erythrocytes, SYBR Green DNA, 72 h; series mostly up to 28.7 µM
# Outline: as §2
# [18] = test system: W2; experiment: as above; conditions: P. falciparum in erythrocytes, SYBR Green DNA, 72 h; series mostly up to 28.7 µM
# Outline: as §2
# [19] = test system: HACAT; experiment: qHTS assay to identify novel small-molecules to repurpose for Merkel cell carcinoma treatment (AID 1296009); conditions: MCC and control cell lines, CellTiter-Glo viability, 72 h
# Outline: (§3)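 Dose-response viability screen; 72 hr exposure at 37 degree celsius; CellTiter-Glo added, 10 min room temperature, luminescence read; RLUs scaled between no-cell and DMSO wells.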
# [20] = test system: HEK293T; experiment: as above; conditions: MCC and control cell lines, CellTiter-Glo viability, 72 h; at 44.8 µM (top of the series) unless noted
# Outline: as §3
# [21] = at 44.8 µM (top of the series) unless noted
# Also: nearly all actives have a fitted effect of over 60% in size.
compound,measurement,setting,value
O=C(O)c1cccnc1,Potency,[1],16.6 µM (active)
same,max response,[1],0.94%
same,Potency,[2],2.64 µM (active)
same,max response,[2],-12.4%
same,max response,[3],-6.32%
same,max response,[4],23.8% and 4.59%
same,max response,[5],-0.396% and 0.818%
Cc1ccnc2c1NC(=O)c1cccnc1N2C1CC1,Potency,[6],inactive
same,Potency,[7],inactive
same,Potency,[8],inactive
same,Potency,[9],inactive
same,Potency,[10],inactive
same,Potency,[11],inactive
same,Potency,[12],inactive
same,Potency,[13],inactive
same,Potency,[14],inactive
same,Potency,[15],inactive
same,Potency,[16],inactive
same,Potency,[17],inactive
same,Potency,[18],inactive
same,outcome,[1],inactive
same,max response,[2],-12% and -5.59%
same,max response,[3],-1.71%
same,outcome,[3],inactive
same,max response,[4],17.8%
same,outcome,[4],inactive
same,max response,[5],-5.8% and 2.37%
same,outcome,[19]; [21],inactive
COc1ccc2c(c1)c(CC(=O)OCC(=O)O)c(C)n2C(=O)c1ccc(Cl)cc1,max response,[1],-1.43% and 4.64%
same,max response,[2],-16.6%
same,outcome,[2],inactive
same,max response,[3],-2.32% and -4.14%
same,max response,[4],-10.9% and 5.13%
same,max response,[5],-11.9% and 4.26%
same,outcome,[20],inactive
COc1cnc(NS(=O)(=O)c2ccc(N)cc2)nc1,Potency,[6],inactive
same,Potency,[7],inactive
same,Potency,[9],inactive
same,Potency,[10],inactive
same,Potency,[11],inactive
same,Potency,[12],inactive
same,Potency,[13],inactive
same,Potency,[14],inactive
same,Potency,[15],inactive
same,Potency,[16],inactive
same,Potency,[17],inactive
same,Potency,[18],inactive
same,max response,[1],-6.42% and -4.75%
same,outcome,[2],inactive
same,max response,[3],-7.96%
same,outcome,[3],inactive
same,max response,[4],12.3%
same,outcome,[4],inactive
same,max response,[5],-3.77% and 1.75%
same,outcome,[19]; [21],inactive
same,outcome,[20],inactive
CCC(=O)O[C@]1(C(=O)SCF)[C@H](C)C[C@H]2[C@@H]3C[C@H](F)C4=CC(=O)C=C[C@]4(C)[C@@]3(F)[C@@H](O)C[C@@]21C,outcome,[1],inactive
same,max response,[2],1.44% and 1.99%
same,max response,[3],0.77%
same,outcome,[3],inactive
same,max response,[4],26.7%
same,outcome,[4],inactive
same,max response,[5],1.81% and -2.44%
same,outcome,[19]; [21],inactive
Clc1ccccc1CN1CCc2sccc2C1,max response,[1],-20.6%
same,outcome,[1],inactive
same,max response,[3],-7.82%
same,max response,[4],9.17% and -6.26%
same,max response,[5],1.51% and 3.19%
COc1cc2nc(N3CCCN(C)CC3)nc(NC3CCN(Cc4ccccc4)CC3)c2cc1OC,Potency,[1],9.35 µM (active)
same,Potency,[2],6.62 µM (active)
CNNCc1ccc(C(=O)NC(C)C)cc1,Potency,[6],inactive
same,Potency,[7],inactive
same,Potency,[8],inactive
same,Potency,[9],inactive
same,Potency,[10],inactive
same,Potency,[11],inactive
same,Potency,[12],inactive
same,Potency,[13],inactive
same,Potency,[14],inactive
same,Potency,[15],inactive
same,Potency,[16],inactive
same,Potency,[17],inactive
same,outcome,[1],inactive
same,max response,[2],2.6%
same,outcome,[2],inactive
same,max response,[3],-9.48%
same,outcome,[3],inactive
same,max response,[4],-11.6%
same,outcome,[4],inactive
same,max response,[5],-4.42%
same,outcome,[5],inactive
same,outcome,[19]; [21],inactive
same,outcome,[20],inactive
CC[C@H](NC(C)C)[C@H](O)c1ccc(O)c2[nH]c(=O)ccc12,Potency,[6],inactive
same,Potency,[7],inactive
same,Potency,[8],inactive
same,Potency,[9],inactive
same,Potency,[10],inactive
same,Potency,[11],inactive
same,Potency,[12],inactive
same,Potency,[13],inactive
same,Potency,[14],inactive
same,Potency,[15],inactive
same,Potency,[16],inactive
same,Potency,[17],inactive
same,Potency,[18],inactive
same,max response,[1],0.158% and -0.536%
same,outcome,[2],inactive
same,max response,[3],-10.6%
same,outcome,[3],inactive
same,max response,[4],8.39%
same,max response,[5],2.87% and -5.91%
same,outcome,[19]; [21],inactive
same,outcome,[20],inactive
COc1cc([C@@H]2c3cc4c(cc3[C@H](O)[C@H]3COC(=O)[C@H]23)OCO4)cc(OC)c1OC,Potency,[7],2.82 µM (active)
same,Potency,[8],2.24 µM (active)
same,Potency,[9],2.51 µM (active)
same,Potency,[10],3.55 µM (active)
same,Potency,[11],1.78 µM (active)
same,Potency,[12],8.49 µM (active)
same,Potency,[13],8.91 µM (active)
same,Potency,[14],4.47 µM (active)
same,Potency,[15],2.51 µM (active)
same,Potency,[16],3.16 µM (active)
same,Potency,[17],2.24 µM (active)
same,Potency,[18],1.69 µM (active)
same,Potency,[1],0.0299 µM (active)
same,max response,[1],-103%
same,outcome,[3],inactive
same,Potency,[4],32.6 nM (active) and 0.8 nM (active)
same,outcome,[19]; [21],inactive
CCOC(=O)[C@H](CCc1ccccc1)N[C@H]1CS[C@H](c2cccs2)CN(CC(=O)O)C1=O,Potency,[6],inactive
same,Potency,[11],inactive
same,Potency,[12],inactive
same,Potency,[13],inactive
same,Potency,[15],inactive
same,Potency,[16],inactive
same,max response,[1],-9.28%
same,outcome,[1],inactive
same,max response,[3],4.5%
same,outcome,[3],inactive
same,max response,[4],4.95%
same,max response,[5],3.22% and 0.311%
same,outcome,[19]; [21],inactive
same,outcome,[20],inactive
O=P(O)(O)C(O)(Cc1cccnc1)P(=O)(O)O,Potency,[6],inactive
same,Potency,[7],inactive
same,Potency,[8],inactive
same,Potency,[9],inactive
same,Potency,[10],inactive
same,Potency,[11],inactive
same,Potency,[12],inactive
same,Potency,[13],inactive
same,Potency,[14],inactive
same,Potency,[15],inactive
same,Potency,[16],inactive
same,Potency,[17],inactive
same,Potency,[18],inactive
same,max response,[1],-3.74% and -13.5% and 3.83%
same,max response,[2],-6.47% and -0.4%
same,outcome,[2],inactive
same,max response,[3],-18.6%
same,outcome,[3],inactive
same,max response,[4],16.5% and 4.21% and 6.74%
same,max response,[5],-4.1% and 0.573%
same,outcome,[5],inactive
same,outcome,[19]; at 4.96 µM (top of the series),inactive
same,outcome,[19]; at 44.8 µM (top of the series),inactive
same,outcome,[20],inactive
